According to PubChem BioAssay (Tox21):
Results filed as inconclusive are left out. Calls of active or inactive are those of the source. Unless noted, calls come from the whole dose curve; as a rule, active = well fitted curve in the direction sought with a large enough effect in the repeat runs; inconclusive = weak or mixed curves; inactive = no such curve, though single readings can be large; an effect the other way counts as inactive or inconclusive.

Tests used:
[1] = qHTS assay to identify small molecule agonists of the TGF-beta/Smad signaling pathway - cell viability counter screen (AID 1346829); note: top concentration of the series differs between compounds; nearly all actives have a fitted effect of over 45% in size
In short: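 Same-well cytotoxicity: CellTiter-Glo added after the 2 hr room-temperature beta-lactamase substrate step, luminescence measured 30 min later; cells had 5 hr of compound at 37 C.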

[2] = qHTS assay to identify small molecule agonists of the TGF-beta/Smad signaling pathway (AID 1346859; active = well fitted activation curve with a large enough effect in the signal ratio in the repeat runs, not every such curve was filed as active; the % refers to the signal ratio; note: series mostly up to about 77 µM)
In short: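 Reporter line: HEK 293T with stably integrated SBE-controlled beta-lactamase. Compound exposure lasts 5 hr at 37 C and 5% CO2; substrate loading follows for 2 hr at room temperature, with emission read at 460 and 530 nm.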

[3] = biological target: Thyrotropin-releasing hormone receptor (Homo sapiens) (UniProt P34981); assay: qHTS assay to identify small molecule antagonists of the thyrotropin-releasing hormone receptor (TRHR) signaling pathway (AID 1346877; active = well fitted inhibition curve with a large enough effect in the repeat runs, not every such curve was filed as active; note: series mostly up to about 51 µM)
In short: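 Antagonism is measured as suppression of the calcium response to 1 nM TRH in TRHR-HEK293 cells that have been dye-loaded for 2 h at 37 °C after overnight plating. Each compound is tested at 15 concentrations in triplicate.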

[4] = biological target: Thyrotropin-releasing hormone receptor (Homo sapiens) (UniProt P34981); assay: qHTS assay to identify small molecule agonists of the thyrotropin-releasing hormone receptor (TRHR) signaling pathway (AID 1346891; calls by dose curve;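 note: HEK293 cells expressing TRHR with calcium dye readout; series mostly up to about 58 µM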)
In short: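 Cells: TRHR-Hek293, seeded and incubated 18 h. Dye loading: 2 h at 37 °C. Compound added from DMSO stock by pin tool. Read-out: kinetic calcium fluorescence over 3 min.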

[5] = Human pregnane X receptor (PXR) small molecule agonists, qHTS cell viability counter screen (AID 1346977); note: nearly all actives have a fitted effect of over 50% in size
In short: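 Cytotoxicity counter screen run in the same wells as the PXR luciferase assay, using PXR-Luc HepG2 cells in charcoal-stripped serum medium. Viability: CellTiter-Fluor fluorescence after 24hr compound treatment.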

[6] = Caspase-3/7 induction in HepG2 cells by small molecules, qHTS assay (AID 1346978); note: nearly all actives have a fitted effect of over 15% in size
In short: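 Caspase-3/7 induction was measured by Caspase-Glo 3/7 luminescence (30 min, room temperature) after a 17 hr compound exposure of wild-type HepG2 cells seeded at 2,000 per well and pre-incubated 5 hr.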

[7] = Caspase-3/7 induction in CHO-K1 cells by small molecules, qHTS cell viability counter screen (AID 1346979); note: nearly all actives have a fitted effect of over 35% in size
In short: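 Cytotoxicity counter screen run in parallel with the caspase-3/7 assay: CHO-K1 cells, 16hr compound treatment at 37C, then CellTiter-Fluor for 1hr before fluorescence reading.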

[8] = Caspase-3/7 induction in CHO-K1 cells by small molecules, qHTS assay (AID 1346980); note: nearly all actives have a fitted effect of over 15% in size
In short: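 Luminescent Caspase-Glo 3/7 read (30min, room temperature) quantified apoptosis induction. Cells were wild-type CHO-K1, treated with compound for 17hr at 37 C and 5% CO2.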

[9] = biological target: Cytochrome P450 2C19 (Homo sapiens) (UniProt P33261); assay: Cytochrome P450 Family 2 Subfamily C Member 19 (CYP2C19) small molecule antagonists: luciferase reporter qHTS assay (AID 1671197); note: nearly all actives have a fitted effect of over 65% in size; note: potency is the fitted concentration of half-maximal effect; for activity change, negative = inhibition: series mostly up to about 120 µM
In short: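 Quantitative high-throughput screen of the Tox21 library using CYP2C19 with proluciferin substrate. Reaction: NADPH regeneration, 37C, 1 h, after 10 min compound preincubation at room temperature. Readout: luminescence.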

[10] = biological target: Cytochrome P450 2C9 (Homo sapiens) (UniProt P11712); assay: Cytochrome P450 Family 2 Subfamily C Member 9 (CYP2C9) small molecule antagonists: luciferase reporter qHTS assay (AID 1671198); note: series mostly up to about 120 µM; nearly all actives have a fitted effect of over 50% in size
In short: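 Enzyme-substrate mix preincubated with compound 10 min at room temperature; reaction started with NADPH regeneration solution, 1 h 37C. Luminescent luciferin product read after 20 min detection reagent.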

[11] = biological target: Cytochrome P450 1A2 (Homo sapiens) (UniProt P05177); assay: Cytochrome P450 Family 1 Subfamily A Member 2 (CYP1A2) small molecule antagonists: luciferase reporter qHTS assay (AID 1671199); note: series mostly up to about 120 µM; nearly all actives have a fitted effect of over 50% in size
In short: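 Compounds were incubated with CYP1A2 and a luminogenic proluciferin substrate for 10 min at room temperature before the reaction was started with NADPH regeneration solution. After 1 h, detection reagent was added and light output, proportional to CYP activity, was recorded.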

[12] = biological target: Voltage-gated inwardly rectifying potassium channel KCNH2 (Homo sapiens) (UniProt Q12809); assay: Human Ether-a-go-go-Related Gene (hERG) channel small molecule antagonists: fluorescence cell-based qHTS assay (AID 1671200);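 note: hERG-expressing U2OS cells given a thallium stimulus after FluxOR II dye loading; series mostly up to about 77 µM; nearly all actives have a fitted effect of over 50% in size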
In short: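 Fluorescence at 540 nm emission (480 nm excitation) was recorded kinetically for 2 min at 1-second intervals once the thallium-containing stimulus reached cells previously loaded with FluxOR II dye.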

[13] = biological target: Cytochrome P450 3A4 (Homo sapiens) (UniProt P08684); assay: Cytochrome P450 Family 3 Subfamily A Member 4 (CYP3A4) small molecule antagonists: luciferase reporter qHTS assay (AID 1671201); note: nearly all actives have a fitted effect of over 50% in size; note: potency is the fitted concentration of half-maximal effect; for activity change, negative = inhibition: series mostly up to about 120 µM
In short: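 qHTS, 1536-well. CYP3A4 + proluciferin substrate, cpd 10 min RT → NADPH regen 1 h RT → detection reagent 20 min → luminescence (RLU). Ketoconazole positive control.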

[14] = Caspase-3/7 induction in HepG2 cells by small molecules, qHTS cell viability counter screen (AID 1346981); note: series mostly up to about 92 µM; nearly all actives have a fitted effect of over 30% in size
In short: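 Cell viability is measured as a cytotoxicity counter screen alongside the Caspase-Glo 3/7 readout in identical wells. Wild-type HepG2 cells are treated with test compounds for 16 hr at 37 C before CellTiter-Fluor addition and a 1-hr incubation.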

[15] = biological target: Nuclear receptor subfamily 1 group I member 2 (Homo sapiens) (UniProt O75469); assay: Human pregnane X receptor (PXR) small molecule agonists, qHTS assay (AID 1346982); note: nearly all actives have a fitted effect of over 35% in size; note: potency is the fitted concentration of half-maximal effect
In short: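 Cells: HepG2 stably carrying PXR-Luc. Medium held 5% charcoal-stripped FBS. Compounds in DMSO added after 5 hr plating, incubated 24 hr, then luminescence quantified with ONE-Glo.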

[16] = biological target: Nuclear receptor subfamily 1 group I member 2 (Rattus norvegicus) (UniProt Q9R1A7); assay: Rat pregnane X receptor (rPXR) activation by small molecules, qHTS assay (AID 1346983); settings: rPXR luciferase reporter cells, One-Glo luminescence, 24 h; max activation: active compounds read high; note: nearly all actives have a fitted effect of over 20% in size; note: potency is the fitted concentration of half-maximal effect
In short: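 Luminescent readout (One-Glo luciferase, 30 min room temperature) followed 24 hr compound treatment at 37 C of rPXR cells plated 2,000 per well and preincubated 5hr; qHTS format with compounds delivered in DMSO.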

[17] = biological target: Nuclear receptor subfamily 1 group I member 2 (Homo sapiens) (UniProt O75469); assay: CYP3A4 induction through human pregnane X receptor (PXR) by small molecules, qHTS assay (AID 1346984); note: nearly all actives have a fitted effect of over 40% in size
In short: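 Quantitative HTS in DPX-2 cells, i.e. HepG2 transfected with PXR response element and CYP3A4-promoter luciferase. Compounds in DMSO incubated 24hr at 37C; then P450-Glo CYP3A4 substrate, 3uM final, 3hr; One-Glo luminescence.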

[18] = biological target: Nuclear receptor subfamily 1 group I member 2 (Homo sapiens) (UniProt O75469); assay: Human pregnane X receptor (PXR) activation by small molecules, qHTS assay (AID 1346985); note: nearly all actives have a fitted effect of over 40% in size
In short: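 DPX-2 cells (HepG2 co-transfected with a PXR response element and a CYP3A4-promoter luciferase construct) were seeded at 2,000 per well, rested 5 hr at 37C, then exposed to DMSO-dissolved compounds for 24 hr. Activation was read as luciferase luminescence.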

[19] = biological target: Cytochrome P450 2D6 (Homo sapiens) (UniProt P10635); assay: Cytochrome P450 Family 2 Subfamily D Member 6 (CYP2D6) small molecule antagonists: luciferase reporter qHTS assay (AID 1671196); note: nearly all actives have a fitted effect of over 50% in size; note: potency is the fitted concentration of half-maximal effect; for activity change, negative = inhibition: series mostly up to about 120 µM
In short: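 Enzyme and proluciferin substrate were first combined with test chemical for 10 min at room temperature. Adding NADPH regeneration solution started a 1 h reaction, stopped with luciferin detection reagent and read by luminescence 20 min later.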
% is set by controls: 0 for no effect and ±100 for the full control effect.

Chain of Cytochrome P450 2C9 (Homo sapiens) (P11712 whole entry, looked up): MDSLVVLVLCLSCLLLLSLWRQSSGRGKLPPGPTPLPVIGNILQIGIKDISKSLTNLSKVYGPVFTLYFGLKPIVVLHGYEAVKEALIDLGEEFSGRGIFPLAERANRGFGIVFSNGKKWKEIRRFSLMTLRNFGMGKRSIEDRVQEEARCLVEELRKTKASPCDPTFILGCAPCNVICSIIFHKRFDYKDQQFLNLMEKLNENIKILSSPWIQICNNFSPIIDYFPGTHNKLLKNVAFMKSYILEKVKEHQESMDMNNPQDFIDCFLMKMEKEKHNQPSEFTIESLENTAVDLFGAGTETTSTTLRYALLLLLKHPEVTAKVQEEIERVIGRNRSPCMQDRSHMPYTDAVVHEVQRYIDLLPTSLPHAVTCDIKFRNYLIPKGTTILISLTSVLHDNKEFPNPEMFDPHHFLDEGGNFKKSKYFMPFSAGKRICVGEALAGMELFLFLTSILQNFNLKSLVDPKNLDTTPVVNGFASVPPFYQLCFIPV
Chain of Thyrotropin-releasing hormone receptor (Homo sapiens) (P34981 whole entry, looked up): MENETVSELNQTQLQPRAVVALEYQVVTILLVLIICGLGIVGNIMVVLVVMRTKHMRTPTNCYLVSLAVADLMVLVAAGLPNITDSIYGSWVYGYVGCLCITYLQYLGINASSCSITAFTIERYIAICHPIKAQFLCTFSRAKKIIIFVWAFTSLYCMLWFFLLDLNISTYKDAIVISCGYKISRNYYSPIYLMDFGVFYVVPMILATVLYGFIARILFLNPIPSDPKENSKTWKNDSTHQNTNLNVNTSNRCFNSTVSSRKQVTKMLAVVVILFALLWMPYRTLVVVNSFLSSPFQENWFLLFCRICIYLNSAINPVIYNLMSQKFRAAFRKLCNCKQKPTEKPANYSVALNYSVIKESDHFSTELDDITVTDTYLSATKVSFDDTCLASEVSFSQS
Chain of Nuclear receptor subfamily 1 group I member 2 (Homo sapiens) (O75469 whole entry, looked up): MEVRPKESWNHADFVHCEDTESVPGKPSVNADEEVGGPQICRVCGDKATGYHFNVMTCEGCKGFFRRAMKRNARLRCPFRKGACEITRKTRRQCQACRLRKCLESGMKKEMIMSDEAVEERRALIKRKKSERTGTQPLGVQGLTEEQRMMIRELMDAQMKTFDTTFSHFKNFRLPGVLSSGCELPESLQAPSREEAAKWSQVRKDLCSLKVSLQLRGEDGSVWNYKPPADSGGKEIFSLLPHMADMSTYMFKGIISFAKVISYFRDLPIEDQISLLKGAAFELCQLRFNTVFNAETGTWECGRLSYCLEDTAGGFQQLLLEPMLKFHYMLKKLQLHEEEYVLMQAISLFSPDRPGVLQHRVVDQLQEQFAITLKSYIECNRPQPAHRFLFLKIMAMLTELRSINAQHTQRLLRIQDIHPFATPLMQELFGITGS
Chain of Cytochrome P450 3A4 (Homo sapiens) (P08684 whole entry, looked up): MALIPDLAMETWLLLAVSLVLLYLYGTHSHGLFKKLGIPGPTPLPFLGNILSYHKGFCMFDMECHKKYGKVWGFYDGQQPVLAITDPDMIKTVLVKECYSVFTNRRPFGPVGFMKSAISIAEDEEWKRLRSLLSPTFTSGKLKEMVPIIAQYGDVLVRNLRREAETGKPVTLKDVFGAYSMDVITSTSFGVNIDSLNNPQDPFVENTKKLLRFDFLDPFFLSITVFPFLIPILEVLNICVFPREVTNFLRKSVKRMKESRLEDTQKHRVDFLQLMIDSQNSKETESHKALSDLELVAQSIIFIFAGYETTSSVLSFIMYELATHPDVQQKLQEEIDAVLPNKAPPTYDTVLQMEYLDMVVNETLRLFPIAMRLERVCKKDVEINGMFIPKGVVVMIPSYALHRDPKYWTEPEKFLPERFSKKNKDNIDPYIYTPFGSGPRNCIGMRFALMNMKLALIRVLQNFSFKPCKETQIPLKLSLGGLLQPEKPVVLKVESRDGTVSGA
Chain of Cytochrome P450 2D6 (Homo sapiens) (P10635 whole entry, looked up): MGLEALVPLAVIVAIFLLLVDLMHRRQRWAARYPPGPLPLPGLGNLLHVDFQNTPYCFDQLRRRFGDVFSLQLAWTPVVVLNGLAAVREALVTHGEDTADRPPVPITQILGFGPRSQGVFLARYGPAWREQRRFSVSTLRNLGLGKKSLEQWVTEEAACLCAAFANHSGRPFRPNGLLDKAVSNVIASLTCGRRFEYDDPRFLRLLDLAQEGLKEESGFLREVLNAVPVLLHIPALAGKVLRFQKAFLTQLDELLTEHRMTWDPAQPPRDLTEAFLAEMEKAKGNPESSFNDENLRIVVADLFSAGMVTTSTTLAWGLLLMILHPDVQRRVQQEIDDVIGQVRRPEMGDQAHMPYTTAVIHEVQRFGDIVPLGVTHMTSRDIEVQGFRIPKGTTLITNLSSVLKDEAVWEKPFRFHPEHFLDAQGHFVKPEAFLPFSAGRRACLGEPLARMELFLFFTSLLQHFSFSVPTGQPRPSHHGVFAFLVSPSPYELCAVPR
Chain of Cytochrome P450 2C19 (Homo sapiens) (P33261 whole entry, looked up): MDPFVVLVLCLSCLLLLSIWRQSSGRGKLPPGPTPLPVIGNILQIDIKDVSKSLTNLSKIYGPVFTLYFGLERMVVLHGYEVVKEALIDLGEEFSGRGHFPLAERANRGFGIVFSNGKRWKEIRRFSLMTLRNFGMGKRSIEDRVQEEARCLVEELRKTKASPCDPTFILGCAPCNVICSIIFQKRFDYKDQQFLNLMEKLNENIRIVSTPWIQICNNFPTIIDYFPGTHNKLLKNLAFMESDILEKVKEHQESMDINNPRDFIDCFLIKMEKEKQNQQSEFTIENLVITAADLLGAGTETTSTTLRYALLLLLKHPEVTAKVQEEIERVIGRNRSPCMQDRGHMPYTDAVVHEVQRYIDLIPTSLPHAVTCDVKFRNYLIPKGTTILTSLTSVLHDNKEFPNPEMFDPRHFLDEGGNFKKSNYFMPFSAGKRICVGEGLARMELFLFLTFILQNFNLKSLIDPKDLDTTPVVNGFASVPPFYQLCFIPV
Chain of Voltage-gated inwardly rectifying potassium channel KCNH2 (Homo sapiens) (Q12809 whole entry, looked up): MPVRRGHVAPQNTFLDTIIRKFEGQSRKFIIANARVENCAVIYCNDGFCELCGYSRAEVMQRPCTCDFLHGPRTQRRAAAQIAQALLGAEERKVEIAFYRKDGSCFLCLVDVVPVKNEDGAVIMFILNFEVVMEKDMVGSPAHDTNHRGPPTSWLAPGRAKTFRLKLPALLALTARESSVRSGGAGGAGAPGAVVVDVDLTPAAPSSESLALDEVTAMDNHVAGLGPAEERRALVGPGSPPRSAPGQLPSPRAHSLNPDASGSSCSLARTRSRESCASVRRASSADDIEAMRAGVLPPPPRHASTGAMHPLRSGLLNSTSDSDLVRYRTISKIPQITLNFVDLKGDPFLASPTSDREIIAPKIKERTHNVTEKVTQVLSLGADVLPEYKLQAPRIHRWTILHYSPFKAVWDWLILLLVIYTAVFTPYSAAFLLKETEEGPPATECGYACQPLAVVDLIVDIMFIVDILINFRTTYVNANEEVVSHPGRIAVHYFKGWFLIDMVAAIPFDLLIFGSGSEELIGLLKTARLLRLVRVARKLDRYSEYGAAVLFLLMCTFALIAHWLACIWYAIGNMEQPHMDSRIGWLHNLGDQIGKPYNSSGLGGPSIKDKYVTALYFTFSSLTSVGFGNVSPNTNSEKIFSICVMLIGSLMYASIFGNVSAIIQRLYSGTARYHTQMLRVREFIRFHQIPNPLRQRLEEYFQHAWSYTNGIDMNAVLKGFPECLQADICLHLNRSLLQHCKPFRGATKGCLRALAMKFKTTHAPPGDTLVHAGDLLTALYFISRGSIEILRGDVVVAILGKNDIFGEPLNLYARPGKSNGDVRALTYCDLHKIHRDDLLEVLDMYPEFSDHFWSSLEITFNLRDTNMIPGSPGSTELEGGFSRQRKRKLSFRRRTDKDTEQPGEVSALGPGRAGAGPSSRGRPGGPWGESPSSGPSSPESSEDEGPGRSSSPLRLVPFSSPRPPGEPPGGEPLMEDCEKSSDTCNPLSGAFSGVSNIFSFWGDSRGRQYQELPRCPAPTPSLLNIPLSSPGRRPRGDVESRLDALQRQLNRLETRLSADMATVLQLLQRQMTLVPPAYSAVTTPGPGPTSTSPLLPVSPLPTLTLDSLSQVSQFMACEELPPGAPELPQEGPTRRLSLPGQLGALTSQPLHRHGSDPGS
Chain of Cytochrome P450 1A2 (Homo sapiens) (P05177 whole entry, looked up): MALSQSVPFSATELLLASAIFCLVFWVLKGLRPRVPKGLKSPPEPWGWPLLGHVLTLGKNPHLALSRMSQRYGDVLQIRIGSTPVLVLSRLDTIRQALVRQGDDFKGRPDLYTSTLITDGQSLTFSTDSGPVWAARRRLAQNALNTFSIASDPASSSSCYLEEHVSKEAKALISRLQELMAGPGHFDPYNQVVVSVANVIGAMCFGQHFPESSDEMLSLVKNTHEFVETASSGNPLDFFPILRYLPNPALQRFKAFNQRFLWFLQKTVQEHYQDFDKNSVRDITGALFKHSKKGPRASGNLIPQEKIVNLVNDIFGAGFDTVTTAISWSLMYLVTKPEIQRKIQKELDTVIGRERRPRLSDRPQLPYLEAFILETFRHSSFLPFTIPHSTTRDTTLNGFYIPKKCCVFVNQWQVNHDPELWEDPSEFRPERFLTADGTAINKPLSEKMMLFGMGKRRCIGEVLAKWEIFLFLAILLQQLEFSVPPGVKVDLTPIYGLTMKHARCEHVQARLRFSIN
Chain of Nuclear receptor subfamily 1 group I member 2 (Rattus norvegicus) (Q9R1A7 whole entry, looked up): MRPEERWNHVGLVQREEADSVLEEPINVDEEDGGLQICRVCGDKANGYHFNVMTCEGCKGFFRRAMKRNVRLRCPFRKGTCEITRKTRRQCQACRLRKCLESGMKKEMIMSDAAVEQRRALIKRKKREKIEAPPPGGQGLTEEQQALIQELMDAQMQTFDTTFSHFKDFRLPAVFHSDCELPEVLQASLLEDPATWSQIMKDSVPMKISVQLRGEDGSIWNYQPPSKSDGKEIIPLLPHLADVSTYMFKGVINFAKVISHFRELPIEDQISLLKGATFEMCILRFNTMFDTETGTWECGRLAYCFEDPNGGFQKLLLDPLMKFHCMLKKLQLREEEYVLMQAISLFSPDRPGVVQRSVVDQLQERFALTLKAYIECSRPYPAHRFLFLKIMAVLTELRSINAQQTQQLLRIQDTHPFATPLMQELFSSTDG

CC(CN1CC(=O)NC(=O)C1)N1CC(=O)NC(=O)C1 (centres undefined)
inactive: outcome [1] | outcome [2] | outcome [3] | Potency [4] | outcome [5] | outcome [6] | Potency [7] | outcome [8] | Potency [9] | Potency [10] | Potency [11] | Potency [12] | Potency [13]

C[C@]12C=CC(=O)C=C1[C@@H](F)C[C@@H]1[C@@H]2[C@@H](O)C[C@@]2(C)[C@H]1CC[C@]2(O)C(=O)CO
inactive: outcome [1] | outcome [2] | outcome [3] | Potency [4] | outcome [5] | Potency [7] | outcome [8] | outcome [14] | Potency [15] | outcome [17] | outcome [18] | Potency [19] | Potency [9] | Potency [10] | Potency [12]
active: Potency [16] 12.6 µM

O=C[C@@H](O)[C@H](O)[C@H](O)CO
inactive: outcome [1] | outcome [2] | outcome [3] | Potency [4] | outcome [5] | outcome [6] | Potency [7] | outcome [14] | Potency [15] | Potency [19] | Potency [9] | Potency [10] | Potency [12]

O=C(c1ccccc1)c1cccc(O)c1
active: Potency [15] 55.3 µM | Potency [19] 64.3 µM | Potency [9] 22.8 µM
inactive: outcome [1] | outcome [2] | outcome [3] | Potency [4] | outcome [5] | Potency [7] | outcome [8] | outcome [14] | Potency [10] | Potency [12]

C/C=C/C(=O)CCCC
inactive: outcome [1] | outcome [2] | outcome [3] | Potency [4] | outcome [5] | outcome [6] | Potency [7] | outcome [14] | Potency [15] | Potency [19] | Potency [11] | Potency [12]
active: Potency [13] 56.4 µM

COc1ccccc1N1CCN(CC(O)COc2cc(OC)c(OC)c(OC)c2)CC1 (centres undefined)
inactive: outcome [1] | outcome [2] | outcome [3] | Potency [4] | outcome [5] | outcome [6] | Potency [7] | outcome [14] | Potency [15] | Potency [19] | Potency [9] | Potency [12] | Potency [13]

Cc1ccc(O)c([N+](=O)[O-])c1
inactive: outcome [1] | outcome [2] | outcome [3] | Potency [4] | outcome [5] | outcome [6] | Potency [7] | outcome [8] | Potency [15] | Potency [9] | Potency [10] | Potency [12] | Potency [13]

N=C(N)N1CCc2ccccc2C1
inactive: activity change, negative = cytotoxicity [1] -4.14% [at 6.97 µM] | activation [2] -1.64% [at 6.97 µM] | activity, negative = inhibition [3] 4% [at 4.65 µM] | activation [4] 0.0364% [at 5.23 µM] | activity change, negative = cytotoxicity [5] 4.15% [at 8.39 µM] | activity change, negative = cytotoxicity [7] 6.67% [at 8.39 µM] | caspase-3/7 activation [8] -0.384% [at 8.39 µM] | activity change, negative = cytotoxicity [14] 3.77% [at 8.39 µM] | activation [15] -6.7% [at 8.39 µM] | max activation [16] -0.056% | outcome [17] | outcome [18] | activity change, negative = inhibition [19] -15.2% [at 10.5 µM] | activity change, negative = inhibition [9] 22.1% [at 10.5 µM] | activity change, negative = inhibition [10] 6.48% [at 10.5 µM] | activity change, negative = inhibition [12] -6.17% [at 6.97 µM]

CC1(C)CC(N)CC(C)(C)N1
inactive: outcome [1] | outcome [2] | outcome [3] | Potency [4] | outcome [5] | outcome [6] | Potency [7] | outcome [14] | Potency [15] | Potency [19] | Potency [9] | Potency [10] | Potency [12] | Potency [13]
